The assay can be described thus: S. aureus growth inhibition at 42 and 30 °C, primary screen, LtaS inhibitor project, RN4220, two temperatures (AID 720641). The following applies: OD600, 20 h, 42 °C, stronger effect = lower value.

The whole screen tested about 170,000 compounds, of which about 900 (0.53%) were called active. This is one part of a sample in which actives are shown more often than they occur.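 The calls were made as follows: active = relative growth at most 50% at the other temperature and 20+ points below 30 °C, or under 10% at both; inactive = the rest, inconclusive results apart.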

On to `[C-]#[N+]c1ccc(Cl)cc1C(C)S(=O)(=O)c1ccc(C)cc1` (stereo not given), for which the relative growth was 4.29% (active). Further, the relative growth (measured here: growth at 30 °C) amounted to 7.07%.
`Cc1cc(N2CCNCC2)nc(C)n1`: the relative growth is 91.3% (inactive). In addition, for the setting “measured here: growth at 30 °C”, the relative growth came to 82.9%.
In the same order, the values of `CN(C)c1ccc(/C=C2/C(=O)C3CCN2CC3)cc1` are 112% (inactive) and 95.5%.
Consider `CN1C(=O)C(C(=O)O)C2CC1Oc1ccccc12` (stereo not given), for which the relative growth was 91.5% (inactive). The compound further displayed a relative growth (measured here: growth at 30 °C) of 72.8%.
For the compound `O=C(Cn1cc(/C=C2/C(=O)NC(=O)N(Cc3ccco3)C2=O)c2ccccc21)NCC1CCCO1` (stereo not given), the relative growth was 98.4% (inactive). Under “measured here: growth at 30 °C”, this compound showed a relative growth of 86.3%.

(Values after PubChem BioAssay AID720641 (ICCB-Longwood Screening Facility, Harvard Medical School, 2013).)
